# Data published in paper PMC11006913.
# Substitutions are numbered along the chain they refer to.
# Legend:
# Assay in all cases: PBM; 200 nM protein, PBS
# Details in all cases: dsDNA, one strand shown
# [1] = target: CRX (Homo sapiens, UniProt O43186 26-111)
# [2] = target: CRX (Homo sapiens, UniProt O43186 26-111, E42D)
# [3] = target: CRX (Homo sapiens, UniProt O43186 26-111, R41L)
# [4] = target: T1, NKX2-4 (Homo sapiens, UniProt Q9H2Z4 175-261, P217L)
# T1 sequence: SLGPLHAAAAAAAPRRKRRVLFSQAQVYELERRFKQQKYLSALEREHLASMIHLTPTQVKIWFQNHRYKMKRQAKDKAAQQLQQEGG
# [5] = target: HOXA4 (Homo sapiens, UniProt Q00056 201-287, W262R)
# [6] = target: HOXC9 (Homo sapiens, UniProt P31274 178-260, K195R)
# [7] = target: T2, NKX2-4 (Homo sapiens, UniProt Q9H2Z4 175-261, T231S)
# T2 sequence: T1 sequence with L43P, T57S
# [8] = target: T3, NKX2-4 (Homo sapiens, UniProt Q9H2Z4 175-261)
# T3 sequence: T1 sequence with L43P
# [9] = target: HOXA4 (Homo sapiens, UniProt Q00056 201-287, R217L)
# [10] = target: HOXC9 (Homo sapiens, UniProt P31274 178-260)
# [11] = target: MSX2 (Homo sapiens, UniProt P35548 130-214, R199I)
# [12] = target: HOXC9 (Homo sapiens, UniProt P31274 178-260, R193K)
# [13] = target: HOXA4 (Homo sapiens, UniProt Q00056 201-287)
# [14] = target: MSX2 (Homo sapiens, UniProt P35548 130-214)
# [15] = target: T4, NKX2-4 (Homo sapiens, UniProt Q9H2Z4 175-261, R246Q)
# T4 sequence: T1 sequence with L43P, R72Q
# [16] = target: HOXC9 (Homo sapiens, UniProt P31274 178-260, R222W)
# [17] = target: MSX2 (Homo sapiens, UniProt P35548 130-214, F161Y)
# [18] = target: HOXA4 (Homo sapiens, UniProt Q00056 201-287, W262F)
# [19] = target: PITX2 (Homo sapiens, UniProt Q99697 72-157)
# [20] = target: T5, VENTX (Homo sapiens, UniProt O95231 78-163, R121Q)
# T5 sequence: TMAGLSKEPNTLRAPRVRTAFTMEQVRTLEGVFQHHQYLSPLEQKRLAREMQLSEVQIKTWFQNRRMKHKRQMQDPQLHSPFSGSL
# [21] = target: HOXB9 (Homo sapiens, UniProt P17482 171-250, T197M)
# [22] = target: T6, VENTX (Homo sapiens, UniProt O95231 78-163)
# T6 sequence: T5 sequence with Q44R
# [23] = target: T7, VENTX (Homo sapiens, UniProt O95231 78-163, Y115F)
# T7 sequence: T5 sequence with Y38F, Q44R
# [24] = target: HOXB9 (Homo sapiens, UniProt P17482 171-250)
# [25] = target: HOXB9 (Homo sapiens, UniProt P17482 171-250, R186Q)
# HOXB9 (Homo sapiens, UniProt P17482 171-250, R186Q), sequence (P17482 171-250 R186Q): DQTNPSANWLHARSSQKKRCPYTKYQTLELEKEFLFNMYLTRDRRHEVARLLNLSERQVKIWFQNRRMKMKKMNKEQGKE
# CRX (Homo sapiens, UniProt O43186 26-111), sequence (O43186 26-111): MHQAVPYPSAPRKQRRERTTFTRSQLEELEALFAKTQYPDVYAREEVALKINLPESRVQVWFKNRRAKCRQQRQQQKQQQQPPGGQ
# CRX (Homo sapiens, UniProt O43186 26-111, E42D), sequence (O43186 26-111 E42D): as the sequence (O43186 26-111) above, with E17D counted along it
# CRX (Homo sapiens, UniProt O43186 26-111, R41L), sequence (O43186 26-111 R41L): as the sequence (O43186 26-111) above, with R16L counted along it
# MSX2 (Homo sapiens, UniProt P35548 130-214, R199I), sequence (P35548 130-214 R199I): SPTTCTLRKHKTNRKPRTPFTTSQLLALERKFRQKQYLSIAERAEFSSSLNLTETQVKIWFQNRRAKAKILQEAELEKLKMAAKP
# HOXC9 (Homo sapiens, UniProt P31274 178-260, R222W), sequence (P31274 178-260 R222W): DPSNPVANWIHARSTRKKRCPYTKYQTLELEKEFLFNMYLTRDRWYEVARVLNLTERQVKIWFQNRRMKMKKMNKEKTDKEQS
# MSX2 (Homo sapiens, UniProt P35548 130-214), sequence (P35548 130-214): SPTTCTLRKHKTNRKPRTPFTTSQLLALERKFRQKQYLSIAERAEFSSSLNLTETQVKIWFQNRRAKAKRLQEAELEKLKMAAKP
# HOXB9 (Homo sapiens, UniProt P17482 171-250), sequence (P17482 171-250): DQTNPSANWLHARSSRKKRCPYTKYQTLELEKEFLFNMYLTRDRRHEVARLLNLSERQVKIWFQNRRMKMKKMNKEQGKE
# HOXA4 (Homo sapiens, UniProt Q00056 201-287, W262R), sequence (Q00056 201-287 W262R): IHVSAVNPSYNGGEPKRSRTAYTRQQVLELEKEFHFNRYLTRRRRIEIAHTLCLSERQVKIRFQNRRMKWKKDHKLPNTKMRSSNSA
# HOXA4 (Homo sapiens, UniProt Q00056 201-287), sequence (Q00056 201-287): as the sequence (Q00056 201-287 W262R) above, with R62W counted along it
# HOXC9 (Homo sapiens, UniProt P31274 178-260), sequence (P31274 178-260): as the sequence (P31274 178-260 R222W) above, with W45R counted along it
# HOXC9 (Homo sapiens, UniProt P31274 178-260, K195R), sequence (P31274 178-260 K195R): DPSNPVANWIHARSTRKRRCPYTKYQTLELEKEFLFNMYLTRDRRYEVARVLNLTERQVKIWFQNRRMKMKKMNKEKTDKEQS
# HOXB9 (Homo sapiens, UniProt P17482 171-250, T197M), sequence (P17482 171-250 T197M): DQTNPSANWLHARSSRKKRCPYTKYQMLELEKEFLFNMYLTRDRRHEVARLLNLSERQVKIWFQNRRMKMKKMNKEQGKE
# HOXA4 (Homo sapiens, UniProt Q00056 201-287, R217L), sequence (Q00056 201-287 R217L): as the sequence (Q00056 201-287 W262R) above, with R17L, R62W counted along it
# MSX2 (Homo sapiens, UniProt P35548 130-214, F161Y), sequence (P35548 130-214 F161Y): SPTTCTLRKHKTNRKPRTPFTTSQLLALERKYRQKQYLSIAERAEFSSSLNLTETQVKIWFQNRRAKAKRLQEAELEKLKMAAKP
# HOXC9 (Homo sapiens, UniProt P31274 178-260, R193K), sequence (P31274 178-260 R193K): as the sequence (P31274 178-260 R222W) above, with R16K, W45R counted along it
# HOXA4 (Homo sapiens, UniProt Q00056 201-287, W262F), sequence (Q00056 201-287 W262F): as the sequence (Q00056 201-287 W262R) above, with R62F counted along it
sequence,measurement,setting,value
CGTTCTAC,binding signal,[1],"8.44 upbm affinity estimate (log intensity, higher = more binding, comparable within an allelic series)"
same,binding signal,[2],"8.39 upbm affinity estimate (log intensity, higher = more binding, comparable within an allelic series)"
same,binding signal,[3],"8.27 upbm affinity estimate (log intensity, higher = more binding, comparable within an allelic series)"
AAGATTAT,binding signal,[1],"12.9 upbm affinity estimate (log intensity, higher = more binding, comparable within an allelic series)"
same,binding signal,[2],"12.8 upbm affinity estimate (log intensity, higher = more binding, comparable within an allelic series)"
same,binding signal,[3],"12.8 upbm affinity estimate (log intensity, higher = more binding, comparable within an allelic series)"
ACTGCTGG,binding signal,[1],"8.37 upbm affinity estimate (log intensity, higher = more binding, comparable within an allelic series)"
same,binding signal,[2],"8.49 upbm affinity estimate (log intensity, higher = more binding, comparable within an allelic series)"
same,binding signal,[3],"8.37 upbm affinity estimate (log intensity, higher = more binding, comparable within an allelic series)"
GCCAATCC,binding signal,[1],"10.4 upbm affinity estimate (log intensity, higher = more binding, comparable within an allelic series)"
same,binding signal,[2],"10.3 upbm affinity estimate (log intensity, higher = more binding, comparable within an allelic series)"
same,binding signal,[3],"10.1 upbm affinity estimate (log intensity, higher = more binding, comparable within an allelic series)"
AAATCCAA,binding signal,[1],"11.2 upbm affinity estimate (log intensity, higher = more binding, comparable within an allelic series)"
same,binding signal,[2],"11 upbm affinity estimate (log intensity, higher = more binding, comparable within an allelic series)"
same,binding signal,[3],"11 upbm affinity estimate (log intensity, higher = more binding, comparable within an allelic series)"
ACGCCACG,binding signal,[1],"8.27 upbm affinity estimate (log intensity, higher = more binding, comparable within an allelic series)"
same,binding signal,[2],"8.14 upbm affinity estimate (log intensity, higher = more binding, comparable within an allelic series)"
same,binding signal,[3],"8.23 upbm affinity estimate (log intensity, higher = more binding, comparable within an allelic series)"
CCGAACCG,binding signal,[1],"8.21 upbm affinity estimate (log intensity, higher = more binding, comparable within an allelic series)"
same,binding signal,[2],"8.3 upbm affinity estimate (log intensity, higher = more binding, comparable within an allelic series)"
same,binding signal,[3],"8.28 upbm affinity estimate (log intensity, higher = more binding, comparable within an allelic series)"
GCGACCGC,binding signal,[4],"9.58 upbm affinity estimate (log intensity, higher = more binding, comparable within an allelic series)"
same,binding signal,[5],"9.61 upbm affinity estimate (log intensity, higher = more binding, comparable within an allelic series)"
same,binding signal,[6],"9.65 upbm affinity estimate (log intensity, higher = more binding, comparable within an allelic series)"
same,binding signal,[7],"9.41 upbm affinity estimate (log intensity, higher = more binding, comparable within an allelic series)"
same,binding signal,[8],"9.53 upbm affinity estimate (log intensity, higher = more binding, comparable within an allelic series)"
same,binding signal,[9],"9.65 upbm affinity estimate (log intensity, higher = more binding, comparable within an allelic series)"
same,binding signal,[10],"9.71 upbm affinity estimate (log intensity, higher = more binding, comparable within an allelic series)"
same,binding signal,[11],"9.49 upbm affinity estimate (log intensity, higher = more binding, comparable within an allelic series)"
same,binding signal,[12],"9.6 upbm affinity estimate (log intensity, higher = more binding, comparable within an allelic series)"
same,binding signal,[13],"9.86 upbm affinity estimate (log intensity, higher = more binding, comparable within an allelic series)"
same,binding signal,[14],"9.38 upbm affinity estimate (log intensity, higher = more binding, comparable within an allelic series)"
same,binding signal,[15],"9.69 upbm affinity estimate (log intensity, higher = more binding, comparable within an allelic series)"
same,binding signal,[16],"9.64 upbm affinity estimate (log intensity, higher = more binding, comparable within an allelic series)"
same,binding signal,[17],"9.56 upbm affinity estimate (log intensity, higher = more binding, comparable within an allelic series)"
same,binding signal,[18],"9.79 upbm affinity estimate (log intensity, higher = more binding, comparable within an allelic series)"
GCAGATCA,binding signal,[1],"10.3 upbm affinity estimate (log intensity, higher = more binding, comparable within an allelic series)"
same,binding signal,[2],"10 upbm affinity estimate (log intensity, higher = more binding, comparable within an allelic series)"
same,binding signal,[3],"9.94 upbm affinity estimate (log intensity, higher = more binding, comparable within an allelic series)"
GTAATCCA,binding signal,[1],"12.9 upbm affinity estimate (log intensity, higher = more binding, comparable within an allelic series)"
same,binding signal,[19],"12.9 upbm affinity estimate (log intensity, higher = more binding, comparable within an allelic series)"
same,binding signal,[3],"12.7 upbm affinity estimate (log intensity, higher = more binding, comparable within an allelic series)"
CACCGCGG,binding signal,[4],"9.48 upbm affinity estimate (log intensity, higher = more binding, comparable within an allelic series)"
same,binding signal,[20],"8.21 upbm affinity estimate (log intensity, higher = more binding, comparable within an allelic series)"
same,binding signal,[21],"8.56 upbm affinity estimate (log intensity, higher = more binding, comparable within an allelic series)"
same,binding signal,[22],"8.03 upbm affinity estimate (log intensity, higher = more binding, comparable within an allelic series)"
same,binding signal,[7],"9.5 upbm affinity estimate (log intensity, higher = more binding, comparable within an allelic series)"
same,binding signal,[23],"8.12 upbm affinity estimate (log intensity, higher = more binding, comparable within an allelic series)"
same,binding signal,[8],"9.48 upbm affinity estimate (log intensity, higher = more binding, comparable within an allelic series)"
same,binding signal,[24],"8.55 upbm affinity estimate (log intensity, higher = more binding, comparable within an allelic series)"
same,binding signal,[15],"9.54 upbm affinity estimate (log intensity, higher = more binding, comparable within an allelic series)"
same,binding signal,[25],"8.55 upbm affinity estimate (log intensity, higher = more binding, comparable within an allelic series)"
